# Laboratory results from PubChem BioAssay AID1851 (National Center for Advancing Translational Sciences (NCATS), 2009).
# Values joined by “and” are separate entries in the source; they are usually repeats but may differ in a detail not shown here. Equal entries are not always repeated. Hit rate of the full screen: of about 16,000 compounds, about 4,000 (25%) were called active. Another 26% or so got no clear call; they are omitted. Calls come from the whole dose curve; as a rule, active = well fitted curve in the direction sought with a large enough effect; inconclusive = small, poorly fitted or top-dose-only effect, or effect the other way; inactive = no such curve, though single readings can be large or run the other way. The list is a sample of the results. Where a structure was tested more than once in an assay, its records may differ in their call.
# Biological target: Cytochrome P450 2C9 (Homo sapiens) (UniProt P11712)
# Experiment: Cytochrome panel assay with activity outcomes
# Details: recombinant CYP, pro-luciferin dealkylation, luminescence, p450-cyp2c9; series mostly up to 57.1 µM; activity, negative = inhibition: at the top concentration
# % is set by controls: 0 for no effect and ±100 for the full control effect.
# Chain of Cytochrome P450 2C9 (Homo sapiens) (P11712 whole entry, looked up): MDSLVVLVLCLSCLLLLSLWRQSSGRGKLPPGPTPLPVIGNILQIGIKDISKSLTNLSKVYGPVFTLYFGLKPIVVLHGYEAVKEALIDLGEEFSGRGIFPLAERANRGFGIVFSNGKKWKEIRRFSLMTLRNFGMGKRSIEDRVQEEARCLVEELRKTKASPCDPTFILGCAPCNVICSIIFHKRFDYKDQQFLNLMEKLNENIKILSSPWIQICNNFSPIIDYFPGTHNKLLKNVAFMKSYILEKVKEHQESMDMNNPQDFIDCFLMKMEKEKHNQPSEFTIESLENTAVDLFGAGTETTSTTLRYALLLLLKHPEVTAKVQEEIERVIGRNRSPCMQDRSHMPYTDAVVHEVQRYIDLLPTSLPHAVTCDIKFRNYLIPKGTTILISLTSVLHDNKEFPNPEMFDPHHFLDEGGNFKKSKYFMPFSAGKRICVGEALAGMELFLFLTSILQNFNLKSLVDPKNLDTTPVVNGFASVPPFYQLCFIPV
SMILES,"activity, negative = inhibition",AC50
COCC(=O)N1CCC[C@@]2(CCN(Cc3ccc(C#N)cc3)C2)C1,16.8% (inactive),
Cn1c(-c2ccccc2)cnc1N,5.03% (inactive),
Cc1ccc(CS(=O)(=O)CCC(=O)NCCN2CCCC2)cc1,9.44% (inactive),
N#Cc1cccc(-c2nc(N3CCNCC3)c3ccccc3n2)c1,11.8% [at 2.29 µM] (inactive),
Cc1ccc(NNS(=O)(=O)c2ccc(C)cc2)cc1,,8.91 µM (active)
CC(C)N(CCC(=O)c1ccc2ccccc2c1)Cc1ccccc1,,12.6 µM (active) and inactive
CN(C)CCNC(=O)Cn1nc(-c2ccc(Cl)cc2)ccc1=O,20.5% (inactive),
Cc1onc(-c2ccccc2Cl)c1C(=O)NCC(=O)O,-18% (inactive),
COc1cccc(C(CC(=O)Nc2cccc3ccccc23)NC(=O)c2ccccc2)c1 (stereo unspecified),,0.251 µM (active)
CS(=O)(=O)c1nc2ccccc2n1Cc1ccccc1,-24.8% (inactive),
c1ccc(SC(Sc2ccccc2)c2ccc3c(c2)OCO3)cc1,,3.16 µM (active)
COC(=O)c1cc(C#N)c(Oc2ccc(OC)cc2)nc1C,,14.1 µM (active)
COc1c(Cl)cc(Cl)cc1CNCCNCC(C)O (stereo unspecified),15.2% (inactive),
O=C(O)CNC(=O)c1ccccc1O,1.11% [at 11.4 µM] (inactive),
CCOc1cc(/C=N/n2cnnc2)c(Br)cc1O,,10 µM (active)
CCN1C(=O)[C@H]2[C@@H]3[C@H](O)[C@H](O)CC(=O)[C@H]3CC[C@H]2C1=O,17.2% [at 11.4 µM] (inactive) and 0.779% [at 11.4 µM] (inactive),
COC(=O)N1CCC2(CCCN(C(=O)Nc3cccc(F)c3)C2)CC1,19.8% (inactive),
COC(=O)C/C=C\[C@@H](C)[C@@H]1C=C[C@H](OC(C)=O)[C@H](COC(C)=O)O1,14.8% [at 11.4 µM] (inactive),
COc1cccc([C@@H]2Oc3ccc(OC)cc3/C(=N/OC[C@@H](C)[C@H](OCc3ccccc3)C(C)C)[C@@H]2O)c1,,3.98 µM (active)
O=C(Cc1ccccc1[N+](=O)[O-])NCCSCc1c(F)cccc1Cl,31.4% (inactive),
COc1ccc(C(=O)N2CCC3(CCCN(C)C3)CC2)cc1,-17.7% (inactive),

SMILES,"activity, negative = inhibition",AC50
CCN(CC)c1ccc(NC(=O)CSc2nnc3nc(C)cc(C)n23)cc1,-15.7% (inactive),
O=C1CCCc2ccccc2N1Cc1cccc(Cl)c1,,5.01 µM (active)
COc1ccc(C(O)c2nccn2Cc2ccccc2)cc1 (stereo unspecified),-11.9% (inactive),
Cc1ccc(C(=O)NCCNC(=O)CN2CCOCC2)cc1,-18.5% (inactive),
O=C(c1nn(Cc2ccccc2)c(=O)c2ccccc12)N1CCN(C/C=C/c2ccccc2)CC1,,3.98 µM (active)
Cc1ccc(C(=O)Nc2cc(Cl)ccc2OC(=O)c2ccc(C)cc2)cc1,,14.1 µM (active)
CCCN1C(=O)/C(=C/c2ccc(C)s2)SC1=Nc1ccc(OC)cc1,,7.94 µM (active)
CCCC[C@@H]1C[C@H]1C(NC(=O)Cc1ccccc1)c1ccc(-c2ccccc2)cc1 (stereo partly specified),-22.7% (inactive),
Cc1c(OC(=O)c2ccc([N+](=O)[O-])cc2)c2c(c[n+]1C)COC(C)(C)OC2,-21.7% (inactive),
CN(Cc1cccc2ccccc12)Cc1cccc2ccccc12,-23.2% [at 11.4 µM] (inactive),
COc1ccccc1-c1nc(N(C)C)c2ccccc2n1,-2.29% [at 2.29 µM] (inactive),
CCCNC(=O)OC[C@@H]1O[C@H](CCO/N=C\[C@@H](C)[C@H](OCc2ccccc2)C(C)C)C=C[C@@H]1Oc1ccc(OC)cc1,-22.3% [at 11.4 µM] (inactive),
COC(=O)C(NC(=O)c1ccc(Cl)cc1)(Nc1nc(C)cs1)C(F)(F)F (stereo unspecified),,8.91 µM (active)
CN(C)CCNC(=O)C(C(=O)c1ccc(F)cc1)n1ccccc1=O (stereo unspecified),-16.9% (inactive),
CC1=C(C(=O)Nc2cccnc2)C(c2cccnc2)n2nc(-c3cccs3)nc2N1 (stereo unspecified),,8.91 µM (active)
CCCCOC(=S)NC(=O)c1sc2ccccc2c1Cl,,0.282 µM (active)
COC(=O)N1CCC2(CCCN(c3ccc(-c4ccccc4)cc3)C2)CC1,,15.8 µM (active)
COc1ccc([C@H](O)c2ccccn2)cc1,-12.5% [at 11.4 µM] (inactive),
COc1ccccc1-c1cncnc1N1CCN(C)CC1,3.41% [at 2.29 µM] (inactive),
CC1CCN(C(NC(=O)c2ccco2)C(=O)c2ccccc2)CC1 (stereo unspecified),,2.51 µM (active)
